Hits are enriched below; roughly 3.9% of the tested compounds scored in any of these assays.
WT yeast gro inh: growth inhibition of WT yeast, mitochondrial fusion screen | mitochondrial fusion phenotypic screen, WT strain | inhibition, % at 10 µM | 190,000 tested, 2.1% active; in the data active = inhibition above about 58%; tested in S. cerevisiae
TPT1 inhibitor: inhibitors of Candida albicans tRNA 2'-phosphotransferase TPT1. inhibition, % at 5 µM. recombinant caTPT1, FP RNA substrate dephosphorylation. 300,000 tested, 0.81% active;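 active = inhibition above the mean of all tested compounds plus 3 SD, set per screening campaign, cut at about 24% in these data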;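 also: plate controls were DMSO alone for no effect and ferristatin control at 100 nM for full effect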
Rtt109 HAT inh: blocks Candida albicans Rtt109/Vps75 acetyltransferase activity | purified Rtt109/Vps75, ThioGlo CoA-SH fluorescence, 4 h | 330,000 tested, 0.16% active | Q5AAJ8 | AID 540336 | inhibition, % at 34.9 µM;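 active = inhibition of at least 50% in every replicate; inconclusive = best replicate reaches 50% inhibition but some replicates fall short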
PHOSPHO1 inh: PHOSPHO1 (human) inhibition; recombinant PHOSPHO1, absorbance phosphatase assay; 290,000 tested, 1.1% active; Q8TCT1; inhibition, % at 13.3 µM; in the data active = inhibition above about 60%
Target sequence (Q8TCT1 whole entry, looked up): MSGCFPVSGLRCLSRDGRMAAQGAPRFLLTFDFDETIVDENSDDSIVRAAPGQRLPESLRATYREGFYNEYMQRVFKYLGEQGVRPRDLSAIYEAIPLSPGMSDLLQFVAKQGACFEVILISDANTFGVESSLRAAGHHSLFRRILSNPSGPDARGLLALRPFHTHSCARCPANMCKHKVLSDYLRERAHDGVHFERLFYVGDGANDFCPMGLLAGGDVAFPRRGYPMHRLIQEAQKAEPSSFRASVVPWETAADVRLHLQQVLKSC
SKKanGAS inh: inhibitors of SKKanGAS S. pyogenes growth in kanamycin (SK-promoter or general growth effect) | BacTiter-Glo, 6 h | 300,000 tested, 1.3% active | inhibition, % at 7.5 µM;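 active = mean replicate score, as percent of positive control median, at least 50; inconclusive = mean below 50 but one replicate at or above 50; inactive = mean and every replicate below 50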;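 also: strain carries kanamycin resistance gene driven by streptokinase promoter and grows in 40 µg/ml kanamycin; loss of luminescence reflects streptokinase promoter inhibition or plain growth inhibition; 0% = median of DMSO wells and 100% = positive control at its reference dose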
Platelet DG rel: modulates dense granule release in human platelets. human platelet-rich plasma, SFLLRN dense granule ATP release, luminescence. inhibition, %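 (compounds screened at 7.5 µM in platelet-rich plasma)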. 300,000 tested, 0.22% active. AID 1663;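 active = mean replicate score, as percent of positive control, at or above 50; inconclusive = mean below 50 but at least one replicate at or above 50; inactive = mean and every replicate below 50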
The depositor's hits bear a star; u = inconclusive; x = not tested or not shown.

SMILES	WT yeast gro inh	TPT1 inhibitor	Rtt109 HAT inh	PHOSPHO1 inh	SKKanGAS inh	Platelet DG rel
COC(=O)CCC(=O)Nc1sc(C)c(C)c1C(N)=O	-6	-3	4	90*	-3	0
Cc1ccc(CSc2nc3ccsc3c(=O)n2Cc2ccccn2)cc1	59*	-2	9	13	17	4
Cc1ccc(C(=O)Cc2ccccc2)c(O)c1	x	x	7	x	x	x
O=C(CCN=C1NS(=O)(=O)c2ccccc21)Nc1ccc(F)cc1Cl	x	x	-4	x	x	x
O=C(OCCCOC(=O)c1cc[n+]([O-])cc1)c1cc[n+]([O-])cc1	x	-3	7	62*	8	-12
COc1cc(C)ccc1NC(=O)Cc1csc(NC(=O)Nc2ccccc2OC)n1	x	2	-3	x	56*	-2
CC(=O)c1ccccc1OC(=O)COc1ccc([N+](=O)[O-])cc1	x	1	-4	41	-6	1
Cc1ccc(C)c(OCC(=O)N(Cc2ccccc2)c2c(N)n(Cc3ccccc3)c(=O)[nH]c2=O)c1	x	x	3	x	x	x
COc1cccc(/C=N/NC(=S)NC2CC3CC2C2C=CCC32)c1O (centres undefined)	x	0	-2	12	109*	25
COCCNC(=S)Nc1ccc(Cl)c(Cl)c1	11	-3	1	64*	13	3
CC(=O)NC1=CC(=C[N+](=O)[O-])C=C1O	x	x	2	x	x	x
O=C(NNc1nc2c(F)cccc2s1)c1cc(=O)c2ccccc2o1	-7	8	-2	20	29	2
Nc1ccc2nn(-c3ccccc3)nc2c1	63*	x	-2	8	x	x
COc1ccc2cc(C(=O)NCc3ccccc3)c(=Nc3ccc(C(=O)O)cc3)oc2c1	-17	2	4	32	59*	0
O=C(Nc1ccc(N2CCCCC2)cc1)c1cccnc1Cl	15	0	2	53	-1	-2
O=C(CSS(=O)(=O)O)N1CCN(C(=O)c2ccoc2)CC1	x	-2	-2	40	1	20
O=C(NCc1ccccc1)c1ccc(Cn2cc(C(F)(F)F)ccc2=O)cc1	21	-1	0	16	-6	-6
Cc1cccc(N2CCN(C(=O)NCc3ccc(F)cc3)CC2)c1C	x	-1	-10	15	1	-1
NC(=O)c1oc2ccccc2c1NC(=O)c1ccc(F)cc1	-7	1	13	-2	-5	-31
CC(=O)C1=C(C)NC(SCC(=O)c2ccc(Cl)cc2)=C(C#N)C1CC(C)C (centres undefined)	21	2	2	87*	-6	5
CN(C)C(=O)COC(=O)c1ccccc1Sc1ccccc1C#N	-1	3	-5	68*	-3	-3
Cc1cccc(NC(=O)c2ccccc2NC(=O)c2ccco2)c1	x	-2	-11	15	2	-3
CCOC(=O)CC1C(=O)NCCN1c1nc2ccc(C)cn2c(=O)c1/C=C1\SC(=S)N(C(C)CC)C1=O (centres undefined)	x	137*	x	17	33	-9
Cc1ccc(C(=O)Nc2nc(-c3ccccn3)cs2)o1	x	0	1	15	77*	5
O=c1c(Cl)c(N2CCCCC2)cnn1-c1nc2ccccc2[nH]1	56	-1	4	-10	27	27
SMILES	WT yeast gro inh	TPT1 inhibitor	Rtt109 HAT inh	PHOSPHO1 inh	SKKanGAS inh	Platelet DG rel
Cc1ccc(N/N=C(\C#N)C(N)=S)c(C)c1	38	-4	7	-15	60*	6
O=c1[nH]c(-c2ccncc2)nc2ccccc12	0	-5	-9	98*	2	-3
Cn1c(/C=C/c2ccccc2)nc2ccccc21	67*	-1	6	-7	22	81*
CC(Oc1ccccc1)C(=O)Nc1nnc(S(=O)(=O)Nc2ccccc2)s1 (centres undefined)	x	0	15	25	4	0
CCOc1ccc(C(=S)NC2CCCCC2)cc1OC	-2	3	1	81*	2	0
O=S(=O)(c1ccccc1)c1nc(Nc2ccccc2N2CCOCC2)sc1Cl	28	-3	8	79*	9	12
CCOC(=O)Cn1c(=O)cc(C)c2ccccc21	4	3	-7	37	-4	0
c1csc(C(c2nnnn2C2CCCC2)N2CCOCC2)c1 (centres undefined)	9	1	-7	-4	-3	8
O=c1cc(O)n(-c2ccccc2F)c(=S)[nH]1	48	21	0	35	-2	-4
COc1ccccc1C(=O)Nc1ccnn1C1CCN(CCCc2ccccc2)CC1	x	0	-6	8	1	8
COc1ccccc1NC(=O)CSc1nc2[nH]ncc2c(=O)[nH]1	x	-3	-5	x	6	2
CCOc1ccc(/C=C2/Sc3ccc(C(=O)NCC4CCCO4)cc3N(C)C2=O)cc1OC (centres undefined)	x	0	8	36	26	17
CCOC(=O)c1ccc(NC2=CC(=O)C(=O)c3ccccc32)cc1	1	-2	10	34	70*	9
CC12CCC(CC1)C(C)(C)O2	x	-5	-11	x	100*	-1
O=C(NC(=S)NCCC1=CCCCC1)c1ccc(Br)o1	76*	1	-7	10	23	-1
CCOC(=O)c1c(-c2ccc(C)o2)csc1NC(=O)CN1CCCCC1	83*	-1	4	29	13	-6
Cc1ccc(-n2nc3c(=O)n(CCCC(=O)NCCc4ccccc4C)nc(C)c3c2C)cc1	x	4	17	13	7	7
C=CCc1c(C)c(C#N)c2nc3ccccc3n2c1NCCN(C)C	70*	-2	-47	9	-1	-4
CCOC(=O)c1c(C)oc2c(CC(=O)c3ccccc3)c(Cl)c(O)c(O)c12	-9	-1	58*	-18	-4	19
Fc1ccc(-c2cc(C(F)(F)F)nc(N3CCCCC3)n2)cc1	11	0	-1	52	65*	1

Source: PubChem BioAssay (several laboratories)
